CHO-K1 Ca ag: M1 agonist counterscreen hit in parental CHO-K1 cells; Fluo-8 calcium fluorescence; scaled to maximal ATP response, vehicle zero; activation, % at 3 µM; 360,000 tested, 0.48% active; in the data active = activation above about 15%;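 also: untransfected CHO-K1 host cells lacking M1 receptor as counterscreen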
CHO-K1 Ca antag: M1 antagonist counterscreen hit in parental CHO-K1 cells; ATP-induced calcium, Fluo-8 fluorescence; AID 602250; inhibition, % at 3 µM; 360,000 tested, 0.6% active;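 active = inhibition above a per-plate cutoff, the plate's mean sample inhibition plus 3 SD, cut at about 24% in these data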;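 also: 0% = DMSO plus EC80 ATP and 100% = DMSO alone without ATP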
CHO-K1 Ca PAM: counter-screen for M1 PAMs: effect in parental CHO-K1 cells; ATP EC20, Fluo-8 calcium fluorescence; 0% at ATP EC20, 100% at ATP max; activation, % at 3 µM; 360,000 tested, 0.02% active; AID 602247;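 active = activation above the run cutoff, the mean activation of all test compounds plus 3 SD, cut at about 40% in these data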;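 also: peak over basal fluorescence ratio in a 140 s read after ATP addition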
CHRM1 PAM: potentiates human M1 receptor response to acetylcholine; P11229; CHO-K1 hM1, Fluo-8 calcium fluorescence, ACh EC20; 0% = ACh EC20, 100% = maximal ACh; activation, % at 3 µM; 360,000 tested, 0.088% active; AID 588819; in the data active = activation above about 19%, passing the limit was not always enough
Target sequence (P11229 whole entry, looked up): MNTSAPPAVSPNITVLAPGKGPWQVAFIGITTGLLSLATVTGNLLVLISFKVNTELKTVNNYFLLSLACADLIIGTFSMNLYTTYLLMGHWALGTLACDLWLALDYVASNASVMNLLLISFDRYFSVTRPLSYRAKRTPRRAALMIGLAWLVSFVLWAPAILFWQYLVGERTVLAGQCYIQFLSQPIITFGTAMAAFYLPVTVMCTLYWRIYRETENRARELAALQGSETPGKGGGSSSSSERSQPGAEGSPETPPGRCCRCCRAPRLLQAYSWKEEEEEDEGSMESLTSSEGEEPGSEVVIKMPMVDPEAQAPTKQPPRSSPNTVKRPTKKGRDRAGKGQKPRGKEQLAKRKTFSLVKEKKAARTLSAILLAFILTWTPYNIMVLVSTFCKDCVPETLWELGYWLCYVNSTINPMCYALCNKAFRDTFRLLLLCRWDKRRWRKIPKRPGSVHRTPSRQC
CHRM1 antagonist: antagonists of human M1 muscarinic receptor | inhibition, % at 3 µM | 360,000 tested, 1.3% active | AID 588852 | P11229 | CHO-K1 hM1, Fluo-8 calcium fluorescence, ACh EC80 antagonist;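 active = percent inhibition above its own plate's cutoff, namely the mean of that plate's compound wells plus 3 SD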;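 also: peak over basal fluorescence ratio during 140 s after agonist addition; 0% = ACh EC80 plus DMSO and 100% = DMSO alone without agonist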
M1 ag: activates human CHRM1 receptor. CHO-K1 hM1, Fluo-8 calcium fluorescence, agonist mode; 0% DMSO, 100% acetylcholine EC100. activation, % at 3 µM. 360,000 tested, 0.33% active. AID 588814;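 active = activation above the run's mean compound activation plus 3 SD, cut at about 16% in these data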;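 also: peak over basal fluorescence ratio within a 140 s kinetic read after compound addition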
Starred values were filed as active, the others as inactive. Hits are enriched below; roughly 2.3% of the tested compounds scored in any of these assays.

`Cc1ccc2c(c1)C1(SC(C)C(=O)N1c1ccc(Cl)cc1)C(=O)N2` (stereo not drawn) gave CHO-K1 Ca ag 2, CHO-K1 Ca antag 0, CHO-K1 Ca PAM 12, CHRM1 PAM -26, CHRM1 antagonist 25 and M1 ag -12.
`O=C(c1cccc(Cl)c1)C1CCCN(Cc2ccc(N3CCNC3=O)cc2)C1` (stereo not drawn) gave CHO-K1 Ca ag 2, CHO-K1 Ca antag -13, CHO-K1 Ca PAM 14, CHRM1 PAM -21, CHRM1 antagonist 46* and M1 ag -6.
`Cn1c(=O)oc2cc(S(=O)(=O)N3CCCC(C(=O)NCc4cccs4)C3)ccc21` (stereo not drawn) gave CHO-K1 Ca ag 0, CHO-K1 Ca antag 27*, CHO-K1 Ca PAM -10, CHRM1 PAM 1, CHRM1 antagonist -7 and M1 ag -7.
Screening COc1cccc2cc(C(=O)NCc3ccccc3Br)c(=O)oc12 returned CHO-K1 Ca ag 0, CHO-K1 Ca antag -1, CHO-K1 Ca PAM 12, CHRM1 PAM 4, CHRM1 antagonist 4 and M1 ag -4.
`Cc1ccc(NC(=O)c2ccc(OC(=O)c3ccco3)cc2)cc1` gave CHO-K1 Ca ag 1, CHO-K1 Ca antag -15, CHO-K1 Ca PAM 6, CHRM1 PAM 5, CHRM1 antagonist -1 and M1 ag -3.
O=C1C(=Cc2cccn2-c2ccccc2)C(=O)c2ccccc21 was read as CHO-K1 Ca ag 15*, CHO-K1 Ca antag -6, CHO-K1 Ca PAM 17, CHRM1 PAM 7, CHRM1 antagonist -4 and M1 ag -6.
For O=C(CN1C2CCCC1CC(NC(=O)C1CCCCC1)C2)Nc1ccccc1 (stereo not drawn) the results were CHO-K1 Ca ag 1, CHO-K1 Ca antag -12, CHO-K1 Ca PAM 9, CHRM1 PAM 3, CHRM1 antagonist -7 and M1 ag -10.
CC(C)C(=O)Nc1ccc2c(c1)nc1n2CCSC1 was read as CHO-K1 Ca ag 1, CHO-K1 Ca antag -11, CHO-K1 Ca PAM 16, CHRM1 PAM 11, CHRM1 antagonist -9 and M1 ag -1.
Screening CCCCOc1ccc(C(O)(CCC)CCN2CCOCC2)cc1 (stereo not drawn) returned CHO-K1 Ca ag 4, CHO-K1 Ca antag -1, CHO-K1 Ca PAM 19, CHRM1 PAM -17, CHRM1 antagonist 3 and M1 ag -7.
Screening C#CCOc1ccc(/C=C2/C(=O)N(c3cccc(C(=O)O)c3)N=C2C)cc1OC returned CHO-K1 Ca ag -1, CHO-K1 Ca antag 26*, CHO-K1 Ca PAM -19, CHRM1 PAM 9, CHRM1 antagonist -7 and M1 ag 1.
Screening CCc1c(C#N)c(SCCC(=O)Nc2cccc(OC)c2)nc2c1C(=O)CC(C)(C)C2 returned CHO-K1 Ca ag 4, CHO-K1 Ca antag 1, CHO-K1 Ca PAM 18, CHRM1 PAM -11, CHRM1 antagonist 14 and M1 ag -1.
Screening COc1ccc(CCN(C)C2CCCN(C(=O)CCC(F)(F)F)C2)cc1OC (stereo not drawn) returned CHO-K1 Ca ag 2, CHO-K1 Ca antag -4, CHO-K1 Ca PAM 18, CHRM1 PAM 3, CHRM1 antagonist -10 and M1 ag -10.
`CCn1c(SCC(=O)c2ccccc2)nnc1-c1cccs1` gave CHO-K1 Ca ag 0, CHO-K1 Ca antag 26*, CHO-K1 Ca PAM -9, CHRM1 PAM 3, CHRM1 antagonist -3 and M1 ag -4.
`COc1ccc(S(=O)(=O)N2CCOCC2)cc1NC(=O)CSc1nnc(C2CC2)n1N` gave CHO-K1 Ca ag 0, CHO-K1 Ca antag -10, CHO-K1 Ca PAM 12, CHRM1 PAM 3, CHRM1 antagonist -3 and M1 ag -4.
Screening CC(CSC(=O)c1ccccc1)C(=O)N1c2ccccc2CC1C(=O)O (stereo not drawn) returned CHO-K1 Ca ag 0, CHO-K1 Ca antag 2, CHO-K1 Ca PAM 7, CHRM1 PAM 4, CHRM1 antagonist -3 and M1 ag -3.
`NC(=S)N/N=C1\CCOc2ccc(F)cc21` gave CHO-K1 Ca ag 2, CHO-K1 Ca antag -16, CHO-K1 Ca PAM 24, CHRM1 PAM 5, CHRM1 antagonist -12 and M1 ag -1.
Cc1[nH]c2ccccc2c1C(C[N+](=O)[O-])c1cccc(O)c1 (stereo not drawn) was read as CHO-K1 Ca ag 7, CHO-K1 Ca antag 6, CHO-K1 Ca PAM -1, CHRM1 PAM -13, CHRM1 antagonist 37* and M1 ag -1.
Screening CCN(Cc1ccccc1)C(=O)c1cc(-c2ccc(OC)c(OC)c2)nc2ccccc12 returned CHO-K1 Ca ag 5, CHO-K1 Ca antag 3, CHO-K1 Ca PAM -6, CHRM1 PAM -12, CHRM1 antagonist 35* and M1 ag -4.
Screening O=C(CCN1C(=O)/C(=C/c2ccccc2F)SC1=S)NCCc1ccc(O)cc1 returned CHO-K1 Ca ag 16*, CHO-K1 Ca antag 10, CHO-K1 Ca PAM 12, CHRM1 PAM -12, CHRM1 antagonist 32* and M1 ag 3.
Screening COc1ccc(NC2=NCC(Cc3ccc(Br)cc3)S2)cc1 (stereo not drawn) returned CHO-K1 Ca ag 9, CHO-K1 Ca antag -4, CHO-K1 Ca PAM 23, CHRM1 PAM -26, CHRM1 antagonist 79* and M1 ag -10.
Screening CC(C)c1ccc(N(CCc2ccccn2)C(=O)C(C)(C)C)cc1 returned CHO-K1 Ca ag 2, CHO-K1 Ca antag 2, CHO-K1 Ca PAM 2, CHRM1 PAM -3, CHRM1 antagonist 1 and M1 ag -6.
`CN(C)C(=O)c1cccc(-c2cccc(-c3nc(C(=O)NCc4ccccc4)cc4c3[C@@H](CCO)N(S(=O)C(C)(C)C)C4)c2)c1` (stereo partly drawn) gave CHO-K1 Ca ag 5, CHO-K1 Ca antag 25*, CHO-K1 Ca PAM -9, CHRM1 PAM -13, CHRM1 antagonist 23 and M1 ag -5.
`COc1cc(NC(=O)c2cccc(NC3=NC4CS(=O)(=O)CC4S3)c2)cc(OC)c1OC` (stereo not drawn) gave CHO-K1 Ca ag 0, CHO-K1 Ca antag 0, CHO-K1 Ca PAM 16, CHRM1 PAM -4, CHRM1 antagonist 9 and M1 ag -2.
`CC1(Oc2cccc(C#N)c2)CCN(Cc2csc3ccccc23)C1` (stereo not drawn) gave CHO-K1 Ca ag -1, CHO-K1 Ca antag -7, CHO-K1 Ca PAM 17, CHRM1 PAM -3, CHRM1 antagonist 0 and M1 ag -7.
For O=P(O)(CCc1ccccc1)CN1CCCCC1 the results were CHO-K1 Ca ag 0, CHO-K1 Ca antag 6, CHO-K1 Ca PAM 16, CHRM1 PAM -2, CHRM1 antagonist 4 and M1 ag -4.
